# Laboratory results reported in ChEMBL document CHEMBL4513216, “Probing the Open Global Health Chemical Diversity Library for Multistage-Active Starting Points for Next-Generation Antimalarials” (ACS Infect Dis, 2020).
# About 2,700 (4%) of roughly 68,000 compounds showed an effect of 50% or more. The list comes from a sample in which strong results are over-represented; it also holds similar structures and randomly drawn compounds.
# Tested on: Plasmodium berghei
# Test: Screen against P. berghei liver stage (PbLuc), transformed with Luciferase, at 2uM
# Format: functional, HepG2
# Details: tested at 2 uM
row,Compound,INHIBITION
1,CC(C)(C)c1n[nH]cc1CNCC1CCN(C2CC2)C1 (stereo unspecified),10.43%
2,Cc1cc(N2Cc3cnn(CCO)c3C2)nc(-c2ccccc2O)n1,53.55%
3,CC(C)COC(C)C(=O)NCCNC(=O)C(C)C (stereo unspecified),31.96%
4,Cc1cnn(C2CCCN(C(=O)c3ccc(O)nc3)C2)c1 (stereo unspecified),45.83%
5,CC(C)(O)CCc1cccc(C(=O)N2CCC[C@H]2C(N)=O)c1,6.26%
6,Cc1ccnc(N2Cc3cnn(Cc4ccc(F)cc4)c3C2)n1,-38.09%
7,CN(CCn1nc2ccccn2c1=O)CC(=O)N1CCCC1,17.19%
8,Cc1nc2ccccc2nc1NCc1cccc(OCC2CCCO2)c1 (stereo unspecified),17.25%
9,Cc1ccc(C2COCCN2C(=O)c2ccc(F)c(F)c2)o1 (stereo unspecified),70.24%
10,Cc1ccc(C(=O)N2C[C@H]3CC[C@@H](C2)N(Cc2ccccc2)C3)cn1,-17.44%
11,CCn1cnnc1CCNC(=O)CCNC(=O)c1ccccc1F,52.98%
12,c1ccc(-c2noc(C3CCN(CCn4cccn4)CC3)n2)cc1,43.44%
13,CC(C)c1ccc(C(CN)N2CCc3sccc3C2)cc1 (stereo unspecified),11.74%
14,CCCc1nc(CNC(C)Cn2cccn2)cs1 (stereo unspecified),-6.71%
15,Cc1[nH]c2c(C)ccc(C)c2c1CC(=O)NCCCNc1cccnc1,-10.38%
16,Cc1nnc(SC2CCN(c3sccc3C#N)C2=O)s1 (stereo unspecified),57.91%
17,Cc1nc(N2CCOCC2)nc2c1COCC21CCN(CC(C)C)C1 (stereo unspecified),53.55%
18,O=C(c1ccc2[nH]ccc2c1)N1CC[C@@H]2CN(CC3CC3)CCO[C@@H]2C1,12.83%
19,COc1cnc(N2C[C@H](CO)C[C@H](CN3CCOCC3)C2)nc1,-3.87%
20,O=C(NC1CCCC1)c1nc(COc2ccc3c(c2)OCO3)no1,-11.86%
21,CC(C)(C)N1CC(C(=O)NCc2noc(Cc3ccccc3)n2)CC1=O (stereo unspecified),50.63%
22,Cc1nc(NC(=O)CNC(=O)c2c(F)cccc2Cl)n[nH]1,9.5%
23,CCCn1nc(C)c(CNC(=O)C2COc3c(cccc3OC)C2)c1C (stereo unspecified),18.57%

row,Compound,INHIBITION
1,COc1ccc(CNc2cnn(CC(F)F)c2)cc1,-15.93%
2,CN(C)C1(CNc2nccc(C3CCCC3)n2)CCOCC1,1.1%
3,Cc1ccc(OCCCC(=O)Nc2nonc2C)cc1C,-9.17%
4,COCC(=O)NC[C@H]1C[C@@H]2CCN1C[C@@H]2c1cc(-c2cccs2)nn1C,27.65%
5,CCNc1ncc(C(=O)NCCc2csc(CSC)n2)cn1,-45.11%
6,CCN(CC)S(=O)(=O)CC(=O)Nc1ccsc1,64.08%
7,O=C(C1CCCC1)N1CCC(c2ccnc(Nc3cnccn3)n2)C1 (stereo unspecified),37.81%
8,CCN(C)C(=O)c1cccc(S(=O)(=O)NCCc2csc(N)n2)c1,67.22%
9,N#Cc1cccc(N2CC3(CCN(C(=O)c4ccnnc4)C3)CC2=O)c1 (stereo unspecified),25.24%
10,O=C(Cc1ccccn1)N1CCc2c(O)nc(-c3cnccn3)nc2C1,56.57%
11,O=C(c1cccnc1-c1ccoc1)N1C[C@@H]2CC[C@H]1C2,-15.77%
12,COc1cc(N2CCC(c3nccn3Cc3ccccc3)CC2)ncn1,-2.99%
13,CC(C)n1nc(CN2CCOCC2)c2c1CN(Cc1ccsc1)C2,72.91%
14,CC1CCCCN1C(=O)c1nc2c(n1C(C)C)CCN(C)C2 (stereo unspecified),-19.99%
15,COc1ccc(C)c2c1N(C(=O)c1cnc3onc(C)c3c1)CCC2,47.2%
16,COc1ccccc1-c1ccccc1CC1(C(=O)O)CCNCC1,-18.15%
17,Cc1cnn(CC2CCCN2C(=O)c2ccc(C(N)=O)cn2)c1 (stereo unspecified),40.29%
18,CN(Cc1ccco1)[C@@H]1CN(C(=O)c2ccnnc2)[C@@H]2CCCO[C@H]12,7.08%
19,CCOCC1CN(Cc2cnn(C)c2)Cc2nn(C)cc21 (stereo unspecified),19.44%
20,Cc1cc(C)cc(CN2CCN(Cc3cccc(CCN)c3)CC2=O)c1,61.75%
21,C[C@H]1C[C@H]2CN(S(=O)(=O)c3ccc(F)cc3)CC[C@H]2O1,47.42%
22,CCN1CCCC1CN(Cc1ccon1)CC1CCN(CCOC)CC1 (stereo unspecified),55.66%
23,COc1ccccc1C1(CNC(=O)NCc2noc(C)n2)CC1,15.28%

row,Compound,INHIBITION
1,COc1cc(Oc2ncccc2C(F)(F)F)ccc1CN1CCCC1,66.12%
2,O=C(Nc1ncn(CC(=O)N2CCCCCC2)n1)C1CCCC1,35.23%
3,COc1ccccc1C(=O)Nc1cc(CC(C)C)nn1C,56.02%
4,Cc1nnc([C@H]2C[C@H]3OCC[C@H]3N(S(=O)(=O)N(C)C)C2)o1,11.18%
5,CCOc1ccc(C(=O)NCCCNc2ncccn2)cc1,50.59%
6,COc1ccc(OCCN(C)CCCn2cnc3c(N)ncnc32)cc1,36.29%
7,NCC1CCN(C2CCN(c3ccc(-c4ccco4)cc3)CC2)C1 (stereo unspecified),74.44%
8,O=C(C1CCC1)N1C[C@@H]2CN(c3ccccc3)C(=O)[C@@H]2C1,49.07%
9,O=C1N(Cc2ccccc2)C[C@H]2CN(Cc3ccccc3Cl)CCN12,64.44%
10,Cc1cc(C)n(C2CCCN(C(=O)c3ccnc(N(C)C)c3)C2)n1 (stereo unspecified),3.17%
11,CCN1C[C@@H]2[C@@H](OC)CCN(S(=O)(=O)c3ccccc3F)[C@@H]2C1,-22.38%
12,CCc1ncc2c(n1)CN(C(C)C(=O)N1CCOCC1)CC2 (stereo unspecified),1.42%
13,CSCCCNC(=O)C1CCC(=O)N(C2CCCC2)C1 (stereo unspecified),56.49%
14,CN(Cc1ccccc1)C(=O)CN1CCCC(Cn2cncn2)C1 (stereo unspecified),45.5%
15,Cc1nc(-c2ccccc2)nc2c1CCN(Cc1nccn1C)CC2,3.18%
16,CCc1noc(CS(=O)(=O)Cc2nc(Cc3ccccc3)no2)n1,34%
17,COCC(c1cccc(C(F)(F)F)c1)N(C)C(=O)c1cc(C)no1 (stereo unspecified),-23.4%
18,CCCN1CCCN(C(=O)c2ccc(Oc3cccnc3)cc2)CC1,35.37%
19,CN(C)CCOCc1cncc2c1CCN(C(=O)C1CCOCC1)C2,26.48%
20,CCCN1C[C@H](NC(=O)c2cccs2)[C@@H](c2ccc(OC)cc2)C1,53.65%
21,O=C(NCC1CCCCC1)N1C[C@@H]2C[C@@H]1CN2,-3.1%
22,Cc1noc([C@H]2C[C@H]3OCC[C@H]3N(Cc3ccncc3)C2)n1,29.81%
23,CN(Cc1nc(-c2ccco2)no1)C1CCCN(c2cccnn2)C1 (stereo unspecified),22.1%

row,Compound,INHIBITION
1,Cc1cc(-n2nnc(C(=O)O)c2-c2ccncc2)ccc1F,-37.39%
2,Cn1cc(C(=O)Nc2ccc(CC(=O)NCC(F)(F)F)cc2)nn1,78.24%
3,CC(C)OCCC(=O)Nc1c(-c2ccc(F)cc2)ncn1C,6.47%
4,CC(C)NC(=O)CCCn1cnc2ccccc2c1=O,35.43%
5,Cc1ccccc1CN1CCC2(CC1)CN(S(=O)(=O)c1ccccc1)C2,43.51%
6,CC1CNC(=O)CCN1Cc1cc(O)c2cccc(F)c2n1 (stereo unspecified),18.31%
7,CNc1cncc(C2CCN(C(=O)c3coc(C)n3)CC2)n1,-16.56%
8,COCCOc1ccc(NC(=O)C2CC(=O)N(C3CC3)C2)cn1 (stereo unspecified),-45.07%
9,O=C(CSCC1CC1)N1C[C@H]2CC[C@@H](C1)N(Cc1ccccn1)C2=O,36.66%
10,CCC1=N[C@@]2(CC[C@@H]3CN(CC4CC4)C[C@@H]32)C(=O)N1,-26.61%
11,COc1ccc(CNC[C@H]2COCc3nc4cccnc4n32)cn1,-8.63%
12,Cc1csc(CNc2cnn(CC(C)C)c2)n1,3.58%
13,COc1ccc(Cl)cc1NCC(=O)NCCNc1ncccn1,-5.6%
14,Cc1ccc(NC(=O)CN2CCOCC2)c(F)c1,-1.29%
15,Cc1cccc(C(=O)N2CCCC[C@]3(C)NC(=O)CCC[C@H]23)n1,49.48%
16,Cc1noc(CCCC(=O)NC(C)c2cccnc2)n1 (stereo unspecified),-19.76%
17,CC(C)COC(C)C(=O)N1CCCCC1 (stereo unspecified),30.68%
18,CC(=O)Nc1nc(C(=O)N2CCCCC2Cn2cc(C)cn2)cs1 (stereo unspecified),-7.73%
19,COc1cccc(OCC2CCCN(C(C)=O)C2)c1 (stereo unspecified),12.91%
20,COCC(=O)N1C[C@@H]2CCCO[C@@H]2[C@H](N(C)Cc2ccco2)C1,-17.76%
21,Cc1nc(CN(C)C(=O)c2cccc(CC3CCNCC3)c2)no1,24.36%
22,CC(c1ccc(F)cc1)N1CCN(Cc2nccn2C)CC1 (stereo unspecified),5.09%
23,Cc1nn(C)cc1S(=O)(=O)N[C@@H]1CCC[C@@H](n2ccnc2)[C@@H]1O,45.48%

row,Compound,INHIBITION
1,CCC(CC)c1nnc(NC(=O)N2CCC(C(N)=O)CC2)s1,23.45%
2,Cc1ccc(-c2noc(CN3CCc4cncnc4C3)n2)cc1,-49.27%
3,CSc1ccc(NCc2csc(CS(C)(=O)=O)n2)cc1F,28.95%
4,N#Cc1c(N2CCCN(C3CCOCC3)CC2)nc2ccccn12,14.2%
5,CC(NC(=O)CCn1cccn1)c1cn(-c2ccccc2)nn1 (stereo unspecified),2.26%
6,COc1ccc(NC(=O)C2CC(=O)n3cnnc3S2)cc1 (stereo unspecified),6.05%
7,COCCN1CCC2(CCN(C(=O)c3ccc(F)cc3)CC2)C1=O,4.59%
8,Cc1nc(CNC(C)c2cccc(N3CCCC3=O)c2)cs1 (stereo unspecified),65.57%
9,CN(C)C(=O)CCS(=O)(=O)Cc1cc(Cl)c2c(c1)OCO2,66.2%
10,CCn1c(CC2CCN(C(=O)c3cc(C(C)C)nn3C)CC2)n[nH]c1=O,32.26%
11,CC(C)(C)Nc1nc(-c2cccnc2)c(-c2ccnc(NCCO)n2)s1,-31.71%
12,COCCC(=O)N1CCc2cc(Cl)cc(Cl)c2C1,-10.6%
13,CN(C)CCOCC1CN(Cc2ccncc2)Cc2nnn(C)c21 (stereo unspecified),7.1%
14,O=C(CC1CC1)N[C@@H]1CN(C(=O)c2cccs2)C[C@@H]2CCCO[C@@H]21,45.36%
15,Cc1ccccc1CN(CCN(C)C)Cc1ccc(C(=O)O)cc1,34.07%
16,Cc1cccc(C(=O)N2CCO[C@H]3[C@H](OCCN(C)C)CC[C@@H]32)n1,19.98%
17,Cc1ccc(CNC(=O)CN2CCN(CC(O)C3CC3)CC2)cc1 (stereo unspecified),-10.6%
18,Cc1nc(C)n(C2CCCN(C(=O)c3csnn3)C2)n1 (stereo unspecified),53.45%
19,O=C(c1c[nH]c(=O)cn1)N1C[C@H]2CC[C@@H](C1)N(Cc1ccccc1)C2,24.51%
